The text below walks through data of PubChem BioAssay (EPA / NIEHS).

Where “and” joins values, the source holds several entries; their conditions need not be identical. Identical values can stand only once. Inconclusive results are not listed. Some compounds were tested as several samples or in several runs, with calls that do not always agree. Calls of active or inactive are those of the source. Rule for the calls, unless noted: active = hit-call score of the fitted dose curve at least 0.9, where 1 is the maximum; inactive = score below 0.9.

A short description of experiment [1]: CCTE_Shafer_MEA_acute_per_burst_spike_number_mean: CCTE's Neural Acute Assay for Average Number of Spikes Per Burst, Shafer Lab (AID 2284015).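 Note: hits are decreases in mean spikes per burst versus baseline.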 In a few lines:
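We recorded spontaneous network firing of rat cortical neurons for 40 min before and 40 min during exposure to compound at 0.03-40 uM, at 37 C. Spikes were detected adaptively at 8x rms noise, and the change in average spikes per burst was fitted against DMSO.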

A short description of experiment [2]: CCTE_Shafer_MEA_acute_interburst_interval_mean: CCTE's Neural Acute Assay for Mean Interburst Interval, Shafer Lab (AID 2284016).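 Note: percent change of mean interburst interval versus each well's own pre-dose baseline; curves fitted for decrease in interburst interval relative to DMSO.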 The procedure, abridged: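 MEA recording of spontaneous network bursting in primary rat cortical cultures; mean interburst interval was compared before and after a 40-min compound exposure (0.03-40 uM) and expressed as percent change, relative to DMSO.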

A short description of experiment [3]: CCTE_Shafer_MEA_acute_burst_percentage_mean: CCTE's Neural Acute Assay for Percentage of Spikes in a Burst, Shafer Lab (AID 2284017).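 For AC50: curve fitted for loss of signal so potency reflects decreased burst percentage.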 In a few lines:
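Compounds were tested at 0.03-40 uM on primary rat cortical neuron networks grown over microelectrodes, with at least three wells per compound. Spontaneous firing was recorded for 40 min before and 40 min after dosing, and the change in burst percentage was computed per well.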

Experiment [4] can be described thus: CCTE_Shafer_MEA_acute_per_network_burst_spike_number_mean: CCTE's Neural Acute Assay for Average Number of Spikes in a Network Burst, Shafer Lab (AID 2284019).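 For AC50: curve fitted for loss of signal so actives reduce spikes per network burst.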 In a few lines: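 Rat cortical cultures, DIV 13/15; spike threshold 8x rms noise, 300-5000 Hz band-pass, 12.5 kHz sampling; wells need >/= 10 active electrodes. Compound 0.03-40 uM, 40 min, 37 C; % change vs own baseline, DMSO negative control.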

Experiment [5] can be described thus: CCTE_Shafer_MEA_acute_per_network_burst_spike_number_std: CCTE's Neural Acute Assay for Standard Deviation of Number of Spikes in a Network Burst, Shafer Lab (AID 2284020).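 Note: fitted for decrease in spike-number SD versus DMSO so actives lower it.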 In a few lines: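 Rat cortical cultures, DIV 13/15, 37 C; 20-min stabilisation, 40-min baseline, compound 0.03-40 uM, 40-min re-record. Spikes detected at 8x rms noise (300-5000 Hz band-pass). Readout: % change from baseline in per-burst spike-number SD.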

Experiment [6] is described as follows: CCTE_Shafer_MEA_acute_network_burst_percentage: CCTE's Neural Acute Assay for Percentage of Network Bursts, Shafer Lab (AID 2284022).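 Note: curves fitted for loss so actives lower network burst percentage.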 In a few lines:
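Network burst percentage (spikes in network bursts divided by total spikes) recorded at 37 C over 40 min baseline and 40 min after compound, 0.03-40 uM, in rat cortical cultures at DIV 13 or 15. Analysed as percent change from baseline versus DMSO.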

Experiment [7] is described as follows: CCTE_Shafer_MEA_acute_cross_correlation_area: CCTE's Neural Acute Assay for Area of Cross Correlation, Shafer Lab (AID 2284024).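 Note: rat primary cortical neuron networks on 48-well MEA at DIV 13 or 15 with 40 min exposure; area under pooled inter-electrode spike cross-correlation near zero lag as percent change from own baseline; curves fitted for loss of cross-correlation area so actives lower synchrony.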 In a few lines: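 Percent change in well-wide cross-correlation area (window around zero lag) between 40 min baseline and 40 min post-compound recordings, 37 C; rat cortical cultures on MEA at DIV 13 or 15, dosed 0.03-40 uM, wells needing >/= 10 active electrodes.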

A short description of experiment [8]: CCTE_Shafer_MEA_acute_cross_correlation_HWHM: CCTE's Neural Acute Assay for Cross Correlation at Half Width at Half Maximum, Shafer Lab (AID 2284026).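 Note: percent change per well from pre-dose baseline in spike cross-correlogram half width; hits are a decrease in cross-correlogram half width relative to DMSO.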 In a few lines: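 Per-well percent change in cross-correlogram half width at half maximum, derived from 40-min recordings before and after compound (0.03-40 uM) at 37 C. Cultures were rat cortical neurons, DIV 13 or 15, with adaptive spike detection at 8x rms.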

The nature of experiment [9]: CCTE_Shafer_MEA_acute_synchrony_index: CCTE's Neural Acute Assay for Synchrony, Shafer Lab (AID 2284027).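 Note: network synchrony index of spontaneous spiking in primary rat cortical neurons on MEAs; fitted for loss of signal so actives lower synchrony relative to DMSO.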 The procedure, abridged:
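Plates equilibrated 20 min at 37 C, baseline recorded 40 min, compound (0.03-40 uM) added, then 40 min more recorded. Cells: primary rat cortical neurons, DIV 13 or 15. Per-well synchrony index change analysed in negative direction against DMSO.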

A short description of experiment [10]: CCTE_Shafer_MEA_dev_firing_rate_mean: CCTE's Neural Network Formation Assay for Mean Firing Rate, Shafer Lab (AID 2284031).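 For AC50: curve fitted for loss of firing so AC50 reflects decreased mean firing rate.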 The procedure, abridged:
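Steps: seed rat cortical cells (1.5 x 10^5/well) with laminin on PEI-coated MEA; dose day 0; record DIV 5/7/9/12, full media and compound exchange after DIV 5 and 9 recordings; compute well-mean firing rate AUC.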

A short description of experiment [11]: CCTE_Shafer_MEA_dev_per_burst_spike_percent: CCTE's Neural Network Formation Assay for Percent of Spikes in a Burst, Shafer Lab (AID 2284032).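 For AC50: fitted as a decrease in burst spike percentage below DMSO baseline.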 The procedure, abridged: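 Value is trapezoidal AUC over recordings on days 5, 7, 9 and 12 of the well-mean fraction of spikes falling in single-electrode bursts; rat cortical cultures exposed continuously from plating, treatment renewed DIV 5 and 9, fitted downward against DMSO.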

Experiment [12] in a line: CCTE_Shafer_MEA_dev_active_electrodes_number: CCTE's Neural Network Formation Assay for Number of Active Electrodes, Shafer Lab (AID 2284040; active = hit-call score of the fitted dose curve at least 0.9, where 1 is the maximum;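 for AC50: potency for loss of active electrodes versus DMSO so lower counts are hits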). The procedure, abridged:
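Counts electrodes per well firing at least 5 spikes/min, recorded on days 5, 7, 9 and 12 in rat cortical cultures dosed continuously from plating (treatment refreshed DIV 5, 9). Value is the area under the curve over recordings, fitted downward relative to DMSO.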

Experiment [13] is described as follows: CCTE_Shafer_MEA_dev_burst_rate: CCTE's Neural Network Formation Assay for Burst Rate, Shafer Lab (AID 2284042).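 For AC50: potency for loss of burst rate below DMSO control.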 The procedure, abridged: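 Developmental network assay measuring how 12-day exposure of rat cortical neuron cultures alters bursting on extracellular MEA recordings. Values are AUC of well-mean burst rate across four recording days, relative to DMSO vehicle.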

Experiment [14] in a line: CCTE_Shafer_MEA_dev_bursting_electrodes_number: CCTE's Neural Network Formation Assay for Number of Bursting Electrodes, Shafer Lab (AID 2284043; active = hit-call score of the fitted dose curve at least 0.9, where 1 is the maximum;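 for AC50: potency is for loss of bursting electrodes relative to DMSO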). In a few lines:
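Rat cortical primary neurons, 48-well MEA, 16 electrodes/well; dosing DIV 0–12, re-dosed with full media change DIV 5, 9. Recordings DIV 5/7/9/12, AxIS adaptive spike detector; bursting electrode = ≥1 burst/2 min. AUC across days; loss of signal vs DMSO.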

Experiment [15] in a line: CCTE_Shafer_MEA_dev_per_burst_interspike_interval: CCTE's Neural Network Formation Assay for Burst Interspike Interval, Shafer Lab (AID 2284044).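 For AC50: potency for a decrease of within-burst interspike interval below DMSO level.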 The procedure, abridged:
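Mean interspike interval within single-electrode bursts, averaged over bursting electrodes, from rat cortical cultures on MEA plates recorded on days 5, 7, 9 and 12. Continuous compound exposure from plating; trapezoidal AUC fitted downward relative to DMSO.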

Experiment [16] is described as follows: CCTE_Deisenroth_AIME_384WELL_CTox_Inactive: Cytotoxicity Assessment (CTOX) in CCTE's 384-well Estrogen Receptor Transactivation Assay without AIME metabolic competence (metabolism negative), Deisenroth Lab (AID 2284039; active = hit-call score of the fitted dose curve at least 0.9, where 1 is the maximum;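 note: cell viability via live-cell protease substrate cleaved to fluorescent probe; cells exposed 24 h to medium preincubated 2 h with alginate-water beads without S9; loss of fluorescence signal means loss of viability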). The procedure, abridged:
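Fluorescence from a live-cell protease substrate, read after 24 h in VM7Luc4E2 cells, indicated viability. Test medium came from a 2 h AIME step without hepatic S9 (alginate-water microspheres); concentrations spanned 0.002 - 200 uM, single technical replicate per run.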

Experiment [17] is described as follows: CCTE_Deisenroth_AIME_384WELL_CTox_Active: Cytotoxicity Assessment (CTOX) in CCTE's 384-well Estrogen Receptor Transactivation Assay with AIME metabolic competence (metabolism positive), Deisenroth Lab (AID 2284037; active = hit-call score of the fitted dose curve at least 0.9, where 1 is the maximum;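 note: chemicals first conditioned 2 h by alginate-bound induced rat liver S9 before cells; activity means signal loss indicating cell death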). In a few lines:
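Chemicals pre-incubated 2 hours with alginate-immobilised phenobarbital/beta-naphthoflavone-induced male Sprague Dawley rat liver S9, then conditioned medium applied 24 hour to VM7Luc4E2 cells. Viability by fluorogenic protease substrate; 10-point series 0.002 - 200 uM.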

As for `C[N+]1(C)CCCCC1`, the call in experiment [1], in experiment [2], in experiment [3], in [4], in experiment [5] and in experiment [6] was inactive. The result in experiment [7], in experiment [8], in experiment [9], in experiment [10], in experiment [11] and in experiment [13] was inactive. Further, the outcome in experiment [14] and in experiment [15] was inactive. In addition, the half-maximal activity concentration (AC50) in experiment [12] is 15 µM (active).
For `CC(C)N(C(=O)SCC(Cl)=C(Cl)Cl)C(C)C`, the AC50 was 20 µM (active) and 8.68 µM (active) in experiment [1]; 11.9 µM (active) in experiment [2]; 20 µM (active) and 15 µM (active) in [3]; 5.79 µM (active) in [4]; 10.2 µM (active) and 9.26 µM (active) in experiment [5]; 25.7 µM (active) and 20 µM (active) in experiment [6]. Moreover, the concentration at half-maximal activity (AC50) is 20 µM (active) and 15 µM (active) in experiment [8]; 20 µM (active) and 19 µM (active) in [9]; 24.4 µM (active) in experiment [11]; 27 µM (active) in experiment [12]; 15 µM (active) in experiment [14]. Moreover, the molecule was called inactive in [2], in [4], in experiment [7], in experiment [10], in experiment [16] and in experiment [13].
Take `CC(C)[C@H](C(=O)O[C@H](C#N)c1cccc(Oc2ccccc2)c1)c1ccc(Cl)cc1`: the result in experiment [1], in experiment [2], in [4], in [5] and in experiment [7] was inactive. In addition, the concentration at half-maximal activity (AC50) in [3] was 958 nM (active); in experiment [6] it was 962 nM (active); in [8] it was 4.36 µM (active); in experiment [9], 1.01 µM (active); in experiment [10], 3.13 µM (active); in experiment [11], 5.46 µM (active). Besides, the AC50 was 14.6 µM (active) in experiment [12], 4.67 µM (active) in experiment [13], 4.15 µM (active) in experiment [14] and 17.6 µM (active) in experiment [15].
For `CN1COCN(Cc2cnc(Cl)s2)C1=N[N+](=O)[O-]`, the molecule was called inactive in experiment [1], in experiment [2], in experiment [3], in [4], in [5] and in [6]. Besides, the result in experiment [7], in [8], in [9], in experiment [10], in experiment [11] and in experiment [12] was inactive. For the same molecule, the outcome in [13], in [14] and in [15] was inactive.
As for `CC1=NNC(=O)N(/N=C/c2cccnc2)C1`, the call in [1], in experiment [2], in experiment [3], in experiment [4], in [5] and in [6] was inactive. Also, the outcome in experiment [7], in experiment [8], in experiment [9], in experiment [10], in [11] and in experiment [17] was inactive. Also, the outcome in experiment [16], in experiment [13], in experiment [14] and in experiment [15] was inactive.

As usually defined, the AC50 is the concentration at which the activity in the assay is half-maximal.
